From ChEMBL document CHEMBL3988442, “University of Dundee, Small-Polar-MMV Screening Library” (2021)
Screen size: about 48,000 compounds; about 13,000 (27%) showed an effect of 50% or more. Some of the results follow.

Tested on: Wolbachia pipientis
Experiment: Anti-Wolbachia Cell-Based Screen
Type: functional
Set-up: scale not given: in the data most compounds retested in dose-response had high values
Conditions: 5 µM

Row | Structure (SMILES) | Percent Effect
1 | COc1ccc(NC(C)C(=O)N2CCCC2)cn1 (configuration not stated) | 2.582%
2 | Cc1nc(CN(CCS(C)(=O)=O)C(C)C)cs1 | -0.8172%
3 | CC(=O)NCCn1ccnc1-c1cccc(C(C)N(C)C)c1 (configuration not stated) | 4.198%
4 | COCCCC1CCCCN1S(=O)(=O)c1cccc(C#N)c1 (configuration not stated) | 99.73%
5 | COC1CCN(S(=O)(=O)N2C[C@H](c3ccccc3)[C@@H](N)C2)CC1 | -9.837%
6 | COC(C)C(=O)N(CC(N)=O)Cc1cccc(Oc2ccccc2)c1 (configuration not stated) | 2.959%
7 | Cc1cc(C(=O)NCC2CCS(=O)(=O)C2)ccc1NC(=O)c1ccco1 (configuration not stated) | 105.8%
8 | CCc1ccc(C(=O)N2CCCC(c3noc(CC)n3)C2)o1 (configuration not stated) | 3.526%
9 | COc1cc(Cl)c(NC(=O)NCCn2cccc2)cc1OC | -6.144%
10 | COCCN(C)C[C@H]1C[C@H](CO)CN(C(=O)c2ccc(=O)n(C)c2)C1 | 90.72%
11 | CC(C)Cc1ncc2c(n1)CN(c1cc(N)nc(N)n1)C2 | 16.38%
12 | COc1ccc(CCNC(=O)NC2CCCC2)cc1OC | 1.175%
13 | Cc1nc(C)c2c(n1)CCN(C(=O)CN(C)C)CC2 | -4.048%
14 | Cc1nnc(NC(=O)NCc2ccc(F)cc2)s1 | 93.84%
15 | CCOc1ccccc1NC(=O)NCC(C)(O)CCSC (configuration not stated) | -5.529%
16 | CN(C)C(=O)N1CCN(CCCc2ccccc2)[C@H]2CS(=O)(=O)C[C@H]21 | -9.893%
17 | Fc1cccc(-c2n[nH]cc2-c2nc(CN3CCOCC3)no2)c1 | 25.75%
18 | CCCS(=O)(=O)N1CC[C@H]2O[C@H](c3nnc(C)o3)CC[C@H]21 | -25.7%
19 | CCOc1ccc(NC2CCN(C(C)C)C2=O)cn1 (configuration not stated) | -21.57%
20 | COCCNC(=O)C(C)n1cc(Br)cn1 (configuration not stated) | 8.857%
21 | CCN(C)Cc1cccc(CNC(=O)CSCc2ccncc2)c1 | 124.3%
22 | CCN1CCN(S(=O)(=O)c2ncn(C)c2Cl)CC1 | 25.01%
23 | Cc1nc(CNC(C)c2cccc(S(=O)(=O)N(C)C)c2)no1 (configuration not stated) | -7.216%
24 | CNC(=O)c1cc2c(nc1N(C)C)CCN(S(=O)(=O)N(C)C)CC2.O=C(O)C(F)(F)F | -4.998%
25 | CCOc1cccc(COC(=O)c2cc(C)on2)n1 | 106.6%
26 | Cc1c(C)n(CC(O)CN2CCC(C)CC2)c2c(Cl)cccc12 (configuration not stated) | -13.14%

Row | Structure (SMILES) | Percent Effect
27 | COc1cccc(CNC(=O)N2CCCC(Cn3cc(CN)nn3)C2)c1 (configuration not stated) | -31.64%
28 | Cc1ccc(F)c2c1N(C(=O)c1cn(CC(=O)N(C)C)nn1)CCC2 | 115.7%
29 | CCN(CC)C(C(=O)NCc1ccc(N2CCCC2)nc1)C(C)C (configuration not stated) | 0.1706%
30 | Cc1ccc(-c2nc(C3CCN(C(=O)c4ccnn4C)CC3)no2)cn1 | 110.8%
31 | CC(C)(O)CN1CCN(C(=O)COC2CCCC2)CC1 | -11.71%
32 | COCC(=O)Nc1ccccc1-c1ccc(=O)n(C)n1 | 7.916%
33 | Cc1ccc(CN2CCC3(CC2)C(=O)N(CC(C)C)CCN3C)s1.O=C(O)C(F)(F)F.O=C(O)C(F)(F)F | 102.6%
34 | CC(NC(=O)Cc1cccs1)(C(N)=O)c1cccc(Cl)c1 (configuration not stated) | 80.31%
35 | CCN1Cc2nccn2CC(COCc2csc(C)n2)C1.O=C(O)C(F)(F)F.O=C(O)C(F)(F)F (configuration not stated) | 99.32%
36 | COCCO[C@H]1CCN(c2cc(OC)ncn2)[C@H]1Cc1cnn(C)c1 | -1.257%
37 | O=C(NCC1(O)COCCN(Cc2cccc(O)c2)C1)c1cscn1 (configuration not stated) | 117.5%
38 | Cc1cc(C2CCCN(C(=O)c3ccc(OCC4CC4)nc3)C2)n[nH]1 (configuration not stated) | -13.31%
39 | CCc1ncncc1C(=O)N1CCN(Cc2cscn2)CC1 | 108.1%
40 | CC(O)c1cccc(N2CCC3(CCC(=O)N(C4CCCC4)C3)CC2)n1 (configuration not stated) | 47.1%
41 | Cc1nc(CN2CCC3(CCCN(Cc4ccoc4)C3)C2=O)cs1.O=C(O)C(F)(F)F.O=C(O)C(F)(F)F (configuration not stated) | 117.4%
42 | Fc1cc(CN2CCOC3(CCOCC3)C2)ccc1Cl | 8.168%
43 | CN(c1nccc(-c2cnc3sc(Cl)cn3c2=O)n1)C1CCCCC1 | 110%
44 | Cc1cccc(CN2CCCC(O)(CNCCc3c[nH]cn3)C2=O)c1 (configuration not stated) | 23.49%
45 | Cc1nn(C)c(C)c1OCC(=O)NCc1cccc(CO)c1 | -2.193%
46 | CCN(CC1CCOC1)C(=O)CCc1nc(C(C)(C)C)no1 (configuration not stated) | -1.689%
47 | O=C(c1cscn1)N1CC[C@H]2C[C@H](c3nnc(C4CC4)o3)O[C@@H]2C1 | 101.5%
48 | c1cc(CN2CCCCC2c2ccc(Nc3cnccn3)nc2)ccn1 (configuration not stated) | 159%
49 | Cn1cc(CCCNC(=O)NC2CCN(c3ccccc3)C2=O)cn1 (configuration not stated) | 20.77%
50 | CN(c1ncnc2c1cnn2C)C1CCCN(c2cccnn2)C1 (configuration not stated) | -20.96%
51 | CSCC[C@H](NC(C)=O)C(=O)N(C)Cc1ccc(-n2cccn2)cc1 | -22.5%
52 | Cc1cc(C)c(CNC(=O)C2CCCN(c3cnccn3)C2)c(=O)[nH]1 (configuration not stated) | 0.7586%

Row | Structure (SMILES) | Percent Effect
53 | COCCN(Cc1cccc(C#N)c1)Cc1nnsc1Cl | 9.531%
54 | Cc1ccc2nc(C)c(C)c(C(=O)N3CCC4(CCO4)CC3)c2c1 | -9.053%
55 | COc1ccc(-c2cc(C(=O)NCCCn3ccnc3C)n(C)n2)cc1 | 159.9%
56 | CCCc1nnc(N[C@H](C)c2ccc(OC)cc2)o1 | -12.73%
57 | COc1ccc(CCNC(=O)NC2CC(=O)N(c3ccccc3)C2)cc1 (configuration not stated) | 13.52%
58 | CC(C)CC(C)NC1CCN(c2cccc(-c3cscn3)c2)CC1 (configuration not stated) | -3.86%
59 | O=C(Cc1ccc(F)cc1)NCCNCc1cccc(O)c1 | 75.28%
60 | CSc1cc(CNC(=O)CCOc2ccccc2C)ccn1 | 2.605%
61 | O=C(CSc1nc2c(cnn2CCO)c(=O)[nH]1)NC1CCCCC1 | 119.1%
62 | CC(C)CN1C[C@@H]2CN(S(=O)(=O)c3cccs3)C[C@@H]2C1=O | -12.36%
63 | O=S(=O)(C1CC1)N1CCC(Cn2cccn2)CC1 | 1.748%
64 | CN1CCOCC2(CCCN(C(=O)c3cn(C)cn3)C2)C1.O=C(O)C(F)(F)F (configuration not stated) | -3.228%
65 | CC(C)[C@H](NC(=O)NC1CCS(=O)(=O)C1)C(=O)NCc1ccccc1Cl (some centres not stated) | -0.7444%
66 | CC1(C)CN(Cc2c[nH]c(CC3CCCC3)n2)CC[C@]1(C)O | -6.969%
67 | CC(C)N(C)Cc1cnc2n1CCN(Cc1ccco1)C2.O=C(O)C(F)(F)F.O=C(O)C(F)(F)F | 165.9%
68 | CC(=O)NC1CCN(c2nc(N)nc3c2CCCC3)C1 (configuration not stated) | 13.41%
69 | Cc1cncc(NCC(O)c2ccco2)n1 (configuration not stated) | 11.88%
70 | CN(C)C1Cc2ccccc2N(S(=O)(=O)c2ccc(C#N)cc2)C1 (configuration not stated) | -15.49%
71 | Cc1cnc(N2C[C@@H]3[C@@H](C2)OCC(=O)N3C)nc1 | -11.2%
72 | CC(C)c1cncnc1-c1cc(F)cc2c1OC(CN)C2 (configuration not stated) | -15.48%
73 | COc1cc(F)ccc1C(C(=O)O)N(C)CCN1CCOCC1 (configuration not stated) | -4.538%
74 | CCCc1noc(CNc2ccc(C(=O)N3CCCC3)cc2C)n1 | 101%
75 | CN(C)C1CC2(CCN(C(=O)C3(C#N)CC3)CC2)c2ccccc21.O=C(O)C(F)(F)F (configuration not stated) | 5.959%
76 | CN1CC(=O)N(c2ccccc2)Cc2c(NC3CC3)ncnc21 | 112.7%
77 | CC(C)OCCN(Cc1cccc(O)c1)C1CCC(O)CC1 (configuration not stated) | -9.741%
78 | O=C(Nc1ccccc1)C1CN(Cc2cccs2)CC12CCOCC2 (configuration not stated) | 0.5273%

Row | Structure (SMILES) | Percent Effect
79 | CC(C)c1noc(CN(C)C(=O)C2COc3ccccc3C2)n1 (configuration not stated) | -21.45%
80 | COCCN1CCC2(CC1)CC(c1cccnc1)C(=O)N2C (configuration not stated) | 119.4%
81 | N[C@@H]1CCN(Cc2ccc(-c3nc(-c4cccnc4)cc(=O)[nH]3)cc2)C1 | 4.047%
82 | COCCN1CCC(Cc2cncc(-c3ccc(C(=O)O)cc3)n2)CC1 | 112%
83 | CC(C)NC(=O)[C@@H]1CC[C@@H]2[C@@H](CCN2Cc2cn(C)c3ccccc23)O1.O=C(O)C(F)(F)F | -4.98%
84 | CCc1ncc2c(n1)CN(C(=O)c1c(C)[nH]c(C(C)=O)c1C)C2 | 1.251%
85 | Cn1nc(CNC(=O)c2ccc(OC(F)(F)F)cc2)c2c1CCOC2 | 101.2%
86 | CNc1ncc(CN(C)Cc2cc(O)c3cc(C)cc(C)c3n2)cn1 | 2.553%
87 | COc1cccc(CCC2CCCN(C(=O)c3n[nH]c4c3CCC4)C2)c1 (configuration not stated) | 9.398%
88 | c1ccc(-n2ccc(CN3CCCC3Cn3cncn3)n2)cc1 (configuration not stated) | 128.5%
89 | CCS(=O)(=O)N1CCN(c2cc(-n3cnc(C)c3C)nc(C)n2)CC1 | 9.656%
90 | CS(=O)(=O)N1CCOC2(CCN(c3nccs3)CC2)c2ccccc21 | -2.369%
91 | CN1CCOC(CN(C(=O)Cc2ccccc2F)c2nccs2)C1 (configuration not stated) | -6.62%
92 | CCc1nc(NS(=O)(=O)c2cc(C)cc(F)c2)no1 | -9.734%
93 | CNC(=O)CCc1cc(C)nc(C2CCN(C(=O)CN(C)C)CC2)c1 | 154.4%
94 | Cc1nc(-c2ccccc2)ccc1C(=O)N1CCN(CCO)CC1 | 1.858%
95 | CN(C)c1ncccc1CNS(=O)(=O)c1ccccc1Cl | 109.5%
96 | CC(C)(C)c1cc(C[C@H]2CNCC[C@H]2CC(=O)NC2CCCCC2)no1 | 10.2%
97 | O=C(N[C@]12CC1CN(C(=O)c1ccco1)C2)c1cccc(F)c1 (some centres not stated) | -50.8%
98 | COc1cccc2c1N(CC(=O)Nc1ccc(Cl)cn1)CCC2 | 8.099%
99 | CS(=O)(=O)N1CCN(c2ccnc(N3CCCCC3)n2)CC1 | 0.3412%
100 | NC(=O)CN1CC2(CCC1=O)CCN(Cc1cc(F)cc(F)c1)CC2 | 6.606%
101 | Cc1cc(C(=O)NCC2CCCC2)c(C)n1-c1cccnc1 | 5.973%
102 | CNC(=O)Cc1ccc(NC(=O)NCc2ncc(C)s2)cc1 | -0.2896%
